This test is described as follows: chemical genetic growth profiling, strain panel (AID 1159580).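 Also: tested at 20 µM; growth read once vehicle control cultures reached saturation at 30 °C; 1 = growth at the plate median or of vehicle wells; lower values mean less growth of the strain.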 As to conditions: S. cerevisiae deletion strains, growth OD.

The campaign covered roughly 5,500 compounds. About 2,000 (36%) were called active. Roughly 18% stayed inconclusive and do not appear here. This is one part of the list. Unmarked numbers belong to inactive results. Rule as the data show it: active = normalized growth mostly below about 0.91 (no sharp cut-off); inconclusive = no clear call, values can overlap the other calls; inactive = mostly above about 0.92.

Take `CN1CCCC1CCOC(C)(c1ccccc1)c1ccc(Cl)cc1` (configuration not stated): the normalized growth was 0.981 (locus YAL013W, strain DEP1, hits give low values); 0.986 (locus YAL040C, strain CLN3, hits give low values); 0.982 (locus YCL061C, strain MRC1 (second series), hits give low values); 0.983 (locus YDR363W, strain ESC2, hits give low values); 1 (locus YER002W, strain NOP16, hits give low values); 0.714 (active) (locus YGR229C, strain SMI1, hits give low values). Besides, the normalized growth was 0.955 (locus YMR263W, strain SAP30, hits give low values); 0.995 (locus YNL175C, strain NOP13, hits give low values); 1.03 (locus YNL197C, strain WHI3, hits give low values); 1.01 (locus YNL224C, strain SQS1, hits give low values); 0.986 (locus YOR083W, strain WHI5 (second series), hits give low values); 0.996 (locus YPL241C, strain CIN2, hits give low values).

These data come from PubChem BioAssay AID1159580 (chemical genetic matrix, 2015).
